Screens: PubChem, National Center for Advancing Translational Sciences (NCATS)
Giardia killer = kills Giardia lamblia; hit rate 0.15% among 340,000; AID 540267; Giardia lamblia trophozoite viability; activity change, % at 7.66 µM, hits read low; in the data active = activity change below about -80%; inconclusive = between about -30% and that limit;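 also: parasites exposed to compound for two days anaerobically before the ATP read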
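Viability, read as ATP luminescence: trophozoites at 100 cells/well, compound added, 48 hrs anaerobic at 37 deg C, then 15-30 min room-temperature development before reading.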
Coupling enz = inhibits coupling enzyme system, counter-screen for aldolase hits; hit rate 0.67% among 290,000; coupling enzyme system counterscreen, AmpLite Red fluorescence; activity change, negative = inhibition, % at 58.2 µM, hits read low; in the data active = activity change below about -30%
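Counterscreen lacking aldolase: glyceraldehyde-3-phosphate coupling-enzyme reagent preincubated 10 min at RT with compound (at 57.5 uM final), then substrate/coupling system with AmpLite Red added; fluorescence read at 525/598 nm after 20 min RT.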
Sfp PPTase inh = inhibitors of Bacillus subtilis Sfp phosphopantetheinyl transferase; Q9F4F7; hit rate 3.5% among 310,000; Biochemical Sfp PPTase activity, qHTS; Potency, µM, for inactives: largest response in the series, negative = inhibition, most hits filed as inhibitors; AID 1490;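 also: the enzyme is Sfp with the accession as filed and its product quenches rhodamine fluorescence; potency is read from the fitted curve at half-maximal effect; 0% = enzyme reaction without inhibitor and -100% = no enzyme wells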
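After 15 min at room temperature with compound, 15 nM Sfp received 5 uM rhodamine-CoA plus 12.5 uM BHQ-2-ybbR (50 mM Hepes pH 7.6, 10 mM MgCl2). Rate came from the fluorescence difference over 30 min, ex 525/em 598 nm.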
ELG1 DNA repair = ELG1-dependent DNA repair inhibition. HEK293T ELG1-luciferase reporter, luminescence, 16 h; DNA damage induced by 5-fluorouridine. Potency, µM (doses to about 46.1 µM), for the others: at the highest dose activity change, negative = inhibition, hits mostly inhibitors. hit rate 2.3% among 330,000. AID 504467; also: potency is read from the fitted curve at half-maximal effect; nearly all actives have a fitted effect of over 55% in size
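Reporter activity after DNA damage by 5-fluorouridine is monitored. Compound-treated cells incubate 16 hr at 37 °C, then ONE-Glo is added for 30 min before luminescence reading.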
The depositor's hits bear a star; ? = inconclusive; · = not tested or not shown. Most compounds without a hit are left out; they make up all but 5.5% or so of the library. Unless noted, calls follow the shape of the dose curve; as a rule, active = well fitted curve in the direction sought with a large enough effect; inconclusive = small, poorly fitted or top-dose-only effect, or another doubt; inactive = no such curve, though single readings can be large; an effect the other way counts as inactive or inconclusive. Unless noted, % is scaled to controls: 0 for no effect and ±100 for the full control effect.

SMILES	Giardia killer	Coupling enz	Sfp PPTase inh	ELG1 DNA repair
Cc1ccc(CNC(=O)C2c3ccccc3C(=O)N(C)C2c2c[nH]c3ccccc23)o1 (stereo not given)	12	0	50µM*	·
Cc1ccccc1CNC(=O)Nc1cccs1	-3	1	20µM*	?
O=c1oc2ccccc2c(Nc2cc3ccccc3cc2O)c1[N+](=O)[O-]	-9	-56*	-10%	?
Cc1cccc(C)c1NC(=O)c1cccc2c1C(=O)N(C1CCCCC1)C2	19	-2	-17%	21%
CCOc1ccc(C(=O)NC(=S)Nc2ccc(N3CCCCC3)cc2)cc1[N+](=O)[O-]	-4	1	20µM*	-4%
O=C(O)c1ccccc1C(=O)Nc1n[nH]c(=S)s1	6	-70*	10µM*	2%
C=CCNc1nc2c(c(=O)[nH]c(=O)n2C)n1CC(O)COc1ccc2ccccc2c1 (stereo not given)	15	1	-3%	0%
CCOC(=O)[C@H](Cc1ccc(O)cc1)NC(=O)c1ccccc1	·	2	4%	·
CCCc1cc(=O)oc2cc(C)cc(OCC(=O)NCCN3CCOCC3)c12	-12	0	7%	4%
CCOC(=O)CN1NC2(CCCC(C)C2)NC1=S (stereo not given)	5	2	25µM*	0%
O=c1c2cnn(-c3ccccc3)c2nc(-c2cccs2)n1-c1ccc(Cl)cc1	-8	-1	7%	4%
Nc1nc(SCC(=O)c2cc3ccccc3o2)n[nH]1	-1	1	22µM*	-3%
COc1ccc(NC(=O)CSC2=C(C#N)C(c3ccco3)C3=C(CCCC3=O)N2)c(OC)c1 (stereo not given)	28	-12	?	-18%
CCCC(c1nnnn1C(C)(C)C)N1CCN(c2ccccc2)CC1 (stereo not given)	-9	2	7%	-5%
O=C(NCCc1ccccn1)c1cc(-c2cccc3ccccc23)nc2ccccc12	-3	0	3%	23µM*
Cc1cc(C(F)(F)F)nc(SCC(=O)c2cccc([N+](=O)[O-])c2)n1	-5	1	-6%	-4%
COc1ccccc1C(=O)N1[C@@H](C(C)C)COc2cc(Br)ccc2S1(=O)=O	-23	·	·	·
CCN(CC)S(=O)(=O)c1cccc(NC(=O)CN(C)Cc2cccc(OC)c2)c1	-5	-12	89µM*	?
Cc1ccc2cc(CN(Cc3ccco3)C(=O)NCc3ccccc3)c(=O)[nH]c2c1C	-4	0	-10%	?
COc1cc(CC(=O)Nc2cc(S(=O)(=O)N3CCOCC3)ccc2N2CCCC2)cc(OC)c1OC	10	·	·	·
COc1ccccc1N1CCN(C(=O)CCC(=O)Nc2nnc(C(C)C)s2)CC1	-29	·	23%	?
S=C(NCCCN1CCOCC1)N1CCN(c2nc(-c3ccc(Cl)cc3)cs2)CC1	-2	4	21%	10%
CN(C(=O)c1ccc(NC(=O)Cc2ccc(NC(=O)C3CCN(C(=O)C4CC4)CC3)cc2)cc1)C1CCCC1	-10	·	·	·
Cc1cccc(OCC(=O)NC(=S)NNC(=O)c2ccncc2)c1	-9	·	18µM*	-6%
Cc1ccc(-c2cc(C(=O)Nc3ccc(S(=O)(=O)Nc4cc(C)on4)cc3)c3ccccc3n2)c(C)c1	6	5	9%	13%
SMILES	Giardia killer	Coupling enz	Sfp PPTase inh	ELG1 DNA repair
COc1cc(CN2CCN(C(=O)c3cccc4ccccc34)CC2)cc(OC)c1O	13	-4	-29%	-15%
CCOC(=O)C1CCCN(S(=O)(=O)c2cc(OCC(=O)NC3CCCCC3)c(C)cc2Cl)C1 (stereo not given)	-6	4	-9%	21µM*
Cc1cccc(-n2c(SCC(=O)N3CC(=O)Nc4ccccc43)nc3ccccc3c2=O)c1C	0	2	-17%	21µM*
O=C(O)C(C(=O)/C=C/c1ccco1)=C1SCCS1	-3	3	28µM*	25%
Cc1cc(C)n2nc(-c3cccnc3)nc2n1	4	4	20%	14%
COc1ccc(CC(=O)Oc2cc(C)ccc2C)cc1	16	4	3%	3%
Cc1cc(-c2n[nH]c(=S)n2/N=C/C=C/c2ccco2)n[nH]1	-2	-5	56µM*	-8%
CCN(CC)c1ccc(N=Cc2ccc([N+](=O)[O-])o2)cc1	-10	-39*	28µM*	6%
CN(C(=O)CSc1nc(N)c2c3c(sc2n1)CSC(C)(C)C3)c1ccccc1	2	3	-12%	21µM*
O=C1/C(=C/c2ccco2)CCc2ccccc21	-11	-6	56µM*	?
O=C(Nc1ccc(Cc2ccncc2)cc1)c1ccc(S(=O)(=O)N2CCCC2)cc1	6	-2	-10%	2.9µM*
COc1ccc(NS(=O)(=O)c2cccc3ccccc23)cc1	-17	·	·	·
Cc1c(C(=O)Nc2cc(S(=O)(=O)N3CCOCC3)ccc2N2CCOCC2)oc2ccccc12	-2	-10	12%	16µM*
N#Cc1c(-c2ccco2)cc(C2CC2)nc1SCC(=O)c1ccccc1	13	1	35µM*	4%
O=[N+]([O-])c1cccc(/C=N/Nc2nc(NCc3ccccc3)nc(N3CCOCC3)n2)c1	1	-2	16%	7%
CCOc1ccc(OCCCC(=O)ON=C(N)c2ccccc2C)cc1	8	·	·	?
COc1cc2cc(CN(Cc3cccnc3)C(=O)Nc3ccccc3)c(=O)[nH]c2cc1OC	34	-3	7%	7.3µM*
O=C(CC1SC(=Nc2ccc(OC(F)F)cc2)N(CCC2=CCCCC2)C1=O)Nc1ccccc1F (stereo not given)	26	-11	30%	?
COc1cc(N)c(Cl)cc1C(=O)OCC(=O)NC(=O)NCc1ccco1	-9	·	·	-2%
O=C(COC(=O)c1cc(Cl)cc(Cl)c1)NCc1ccco1	-26	·	·	19%
Cc1cccc(NC(=O)C2CCN(S(=O)(=O)c3c(C)noc3/C=C/c3ccco3)CC2)n1	-1	-1	30%	13µM*
COc1cccc(C2CC(=O)N3CN(c4ccccc4F)CSC3=C2C#N)c1 (stereo not given)	6	-10	7.9µM*	8%
CN1C(=O)N(C)c2ccc(Br)c3cccc1c23	-9	0	-2%	?
O=[N+]([O-])c1ccc(P(=O)(Cc2ccccc2)c2ccccc2O)cc1 (stereo not given)	-1	-2	4%	-28%
Cc1ccc(S(=O)(=O)NC2=C(N3CCN(Cc4ccccc4)CC3)C(=O)c3ccccc3C2=O)cc1	-5	-34*	4%	?
SMILES	Giardia killer	Coupling enz	Sfp PPTase inh	ELG1 DNA repair
CCOc1ccc(N/C(=N/c2nc(C)cc(C)n2)NC(=O)CC)cc1	6	-1	-1%	18µM*
Cc1cccc(CSc2nncc(=O)[nH]2)c1	-24	4	13%	1%
COc1ccc(CN2CCN(C(=O)C3CCN(S(=O)(=O)c4cccs4)CC3)CC2)c(OC)c1OC	-2	2	1%	10µM*
OC(CN1CCCCC1)Cn1c2ccc(Cl)cc2c2cc(Cl)ccc21 (stereo not given)	18	-2	50µM*	?
CCOC(=O)C1CCCN(C(=S)Nc2ccc(Nc3ccccc3)cc2)C1 (stereo not given)	3	1	45µM*	?
NC(=O)CCCn1c(C(=O)c2ccc(Cl)cc2)c2ccc([N+](=O)[O-])cc2[n+]1[O-]	-87*	·	·	?
